The record followed here is PubChem BioAssay (NCI).

Each structure is given as a SMILES string. “And” between values parts separate entries of the source, which are not always exact repeats. Identical values can stand only once. The panel holds about 83,000 compounds, 20% with a hit somewhere; the sample as a whole holds those more often.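 Plates (96-well) were seeded with cells, treated with compound at one concentration, and incubated for 48 hours before percent growth was determined.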 The source made the active and inactive calls. Where a SMILES comes first, the peptide text is derived from it. [ ]: non-standard residue; d: D form. ξ: configuration not given here. ξV = CC(C)C(N)C(=O)O

The subject of the first assay is SK-MEL-5 melanoma. Briefly: NCI-60 one-dose screen, 48 h (100 = growth as untreated, 0 = no growth, -100 = all killed). To be noted: 0.0025 µM. Here is the method: Growth inhibition of the SK-MEL-5 human tumor cell line is measured as a screen for anti-cancer activity. Cells are grown in 96 well plates and exposed to the test compound for 48 hours. Compounds are tested at a single concentration, which is 10^-5 M for most compounds. The reported endpoint is percent growth (GI% or GIPRCNT), where numbers from 0 - 100% represent growth inhibition, and numbers from -100% - 0 represent cell death. For example, a value of 40 represents 60% growth inhibition. A value of 0 means no net growth occurred over the course of the experiment. A value of -40 indicates 40% of cells at the beginning of the experiment died by the end of the experiment. A value of -100 means all cells are dead at the end of the experiment.
NCI-60 Human Tumor Cell Lines Screen was performed using the standard one-dose NCI protocol, which is described in more detail at https://dtp.cancer.gov/discovery_development/nci-60/default.htm.
Compounds with GIPRCNT values below 10 were considered active. Activity score was based on GIPRCNT using the following formula: […]
Score is 0 for GIPRCNT values of 100 or above, 50 for GIPRCNT values of 0, and 100 for GIPRCNT values of -100.
Take `COc1cccc2c1C(=O)c1c(O)c3c(c(O)c1C2=O)C[C@@](O)(C(=O)CO)C[C@@H]3OC1CC(N)C(O)C(C)O1` (stereo not given in full): the growth is 93.2% (inactive).

The same assay, now with this note: 10 µM.
Take `O=c1ccn(C2CC(O)C(COC(c3ccccc3)(c3ccccc3)c3ccccc3)O2)c(=O)[nH]1` (stereo not given): the growth was 93.3% (inactive). As for `COc1cccc2c1C(=O)c1c(O)c3c(c(O)c1C2=O)C[C@@](O)(C(=O)CO)C[C@@H]3OC1CC(N)C(O)C(C)O1` (stereo not given in full), the growth is -85.1% (active).

The assay is the same for the next values; noted with them: 10 µM unless noted.
Regarding `O=C1C=CC(=CC=C2C=CN(CCCCCCCCCCCO)C=C2)C=C1`, the growth is -54.3% (active). Take `O=[N+]([O-])C1=C(c2ccccc2)SC=C(c2ccccc2)S1`: the growth was 87% (inactive). Still for that read-out and setting: to `Nc1nc(=S)c2ncn(C3OC(CO)C(O)C3O)c2[nH]1` (stereo not given) belongs 116% (inactive) and 22.7% (inactive). On the same count and under the same terms, the result for `NNc1c2ccccc2nc2ccccc12` reads 22% (inactive). Still for that read-out and setting: to `CN1CCN(CCCN2c3ccccc3Sc3ccc(C(F)(F)F)cc32)CC1` belongs 24.5% (inactive); to `CCCCCCCCCCSC(=N)N`, 50.7% (inactive); to `COC(=O)C1=COC(C)C2C[n+]3ccc4c([nH]c5ccccc54)c3CC12` (stereo not given), 100% (inactive) and 93.6% (inactive).

Regarding `CCCCCCCCCCCC[N+](C)(C)Cc1ccccc1`, the growth was -87.1% (active). Still for that read-out and setting: the result for `CS(=O)(=O)OC1CC(n2ccc(=O)[nH]c2=O)OC1COC(c1ccccc1)(c1ccccc1)c1ccccc1` (stereo not given) reads 101% (inactive); that for `Cc1cc(NS(=O)(=O)c2ccc(N=Nc3cc(N=Nc4ccc(S(=O)(=O)Nc5cc(C)nc(C)n5)cc4)c4c(NC(=O)C(Cl)Cl)cccc4c3OC(=O)C(Cl)Cl)cc2)nc(C)n1` (tested in a mixture with another compound), 96.9% (inactive) and 87.6% (inactive). Still for that read-out and setting: to `CCCCCCCCCCCCCCCCCCOCC(COP(=O)([O-])OCC[N+](C)(C)C)OC` (stereo not given) belongs 62.5% (inactive); to `OCC1OC(n2cnc3c(=S)nc[nH]c32)C(O)C1O` (stereo not given), 102% (inactive) and 80.9% (inactive). On the same count and under the same terms, the result for `COc1ccc(CC(=O)c2ccc(O)cc2O)cc1` reads 103% (inactive); that for `OCC(O)C(O)C(O)C(/C=N/Nc1ccccc1)=N/Nc1ccccc1` (stereo not given), 86.8% (inactive); that for `Cc1cc(O)c(C(C)C)cc1Cl`, 103% (inactive). As for `CCCC1CCC(=C2C(=O)CCC2=O)O1` (stereo not given), the growth is 88.6% (inactive) and 102% (inactive). `CSC1SCC2C(=O)N(C)C(C(C)C)C(=O)OCC(NC(=O)c3cnc4ccccc4n3)C(=O)NC(C)C(=O)N(C)C1C(=O)N(C)C(C(C)C)C(=O)OCC(NC(=O)c1cnc3ccccc3n1)C(=O)NC(C)C(=O)N2C` (stereo not given): the growth is -73.1% (active).

Turning to `COc1c(O)cc2oc3cc(O)c(CC=C(C)C)c(O)c3c(=O)c2c1CC=C(C)C`, the growth was 90% (inactive). As for `CCN1/C(=C/C=C/C=C/c2sc3ccccc3[n+]2CC)Sc2ccccc21`, the growth was -95.4% (active). On to `CCCCCC(C)c1ccc(O)c(C)c1` (stereo not given), for which the growth was 104% (inactive). The same measure, in the same setting: the result for `CCO/C=C1\SC(=S)N(c2cccc(O)c2)C1=O` reads 99.4% (inactive). The same measure, in the same setting: the result for `CC(C)C(NC(=O)CN)C(=O)O` (stereo not given) (H-Gly-[ξV]-OH) reads 104% (inactive) and 102% (inactive).

As for `N=S(c1ccccc1[N+](=O)[O-])c1ccccc1[N+](=O)[O-]`, the growth is 50.3% (inactive). Still for that read-out and setting: to `COc1cccc2c1C(=O)c1c(O)c3c(c(O)c1C2=O)C[C@@](O)(C(C)=O)C[C@@H]3OC1CC(N)C(O)C(C)O1` (stereo not given in full) belongs -90.5% (active); to `O=C1NC(=O)c2cc([N+](=O)[O-])ccc21`, 104% (inactive); to `NC1=C(Cl)C(=O)c2ccccc2C1=O`, -80.8% (active). Regarding `O=C(C(=Cc1ccccc1)C(=O)c1ccccc1)c1ccccc1`, the growth is 66.6% (inactive) and 94.4% (inactive).

As to `Nc1ccc2cc3ccc(N)cc3nc2c1`, the growth was 105% (inactive) and -3.97% (active). Take `COC(=O)C1C(O)C(C)C(O)C(C)C=C(C)C2=C3C(=C(C)C(=O)c4c(O)c(c(C)c(OC(C)=O)c43)NC(=O)C(C)=C/C=C\C(C)C(O)C(C)C1O)OCO2` (stereo not given): the growth was 110% (inactive). Still for that read-out and setting: to `CCCCCCCCCCCCSC(=NC)NC` belongs -5.79% (active) and 69.5% (inactive); to `OC(CN1CCCC2CCCCC21)c1cc2ccccc2c2ccccc12` (stereo not given), -84.6% (active); to `Clc1ccc(/C=C/c2ccccn2)c(Cl)c1`, 81.6% (inactive).

As to `NC(=O)SCC(=O)NNc1ccccc1`, the growth is 103% (inactive).

In the case of `NNc1ccc2ccccc2c1`, the growth is 89.3% (inactive) and 87.6% (inactive). On to `O=C(O)COc1ccc(OCC(=O)O)cc1`, for which the growth was 2.69% (active). Same read-out and setting: to `Cc1nc(N=C(N)N)nc2ccc3ccccc3c12` belongs 2.88% (active).

Still in this assay, the particulars now being: 100 µM.
As to `O=c1ccn(C2CC(O)C(COC(c3ccccc3)(c3ccccc3)c3ccccc3)O2)c(=O)[nH]1` (stereo not given), the growth is 32.2% (inactive).
